BCLXL inh: Bcl-xL (human) inhibition; Q07817; inhibition, % at 10.9 µM; hit rate 0.7% among 320,000; GST-Bcl-xL / FITC-Bim BH3 peptide fluorescence polarization;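 active = inhibition above the mean of all tested compounds plus 3 SD, cutoff set per campaign, cut at about 30% in these data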;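 also: 0% = DMSO wells and 100% = unlabeled Bim-BH3 peptide competitor; inhibitors lower millipolarization by displacing the labeled peptide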
MCL1 BIM primary: inhibitors of human MCL1 binding to BIM-BH3 peptide | Q07820 | GST-MCL1 / FITC-Bim-BH3 fluorescence polarization | inhibition, % at 10.9 µM | hit rate 0.68% among 320,000;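 active = inhibition above the mean inhibition of all tested compounds plus 3 SD, set per campaign, cut at about 40% in these data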;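 also: 0% = DMSO wells and 100% = unlabeled Bim-BH3 peptide control; higher means more loss of mP so more displacement of Bim peptide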
EBV gp42 inh: EBV gp42 inhibition. inhibition, % (tested at 21.74 µM). Fluorescence polarization binding assay, mP read-out. AID 1085. hit rate 0.42% among 220,000; in the data active = inhibition above about 50%
eLon inh: E. coli protease La inhibition. inhibition, % at 7.94 µM. purified E. coli Lon protease, fluorescence polarization. hit rate 0.42% among 360,000; in the data active = inhibition above about 13%, passing the limit was not always enough;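 also: 0% = enzyme with probe and DMSO and 100% = no enzyme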
GLD-1 RNA inh: GLD-1-TGE RNA interaction inhibition (C. elegans). AID 2280. purified GLD-1 + fluorescein TGE RNA, fluorescence polarization. Q17339. inhibition, % at 5.96 µM. hit rate 0.44% among 320,000;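 active = percent inhibition above a per-plate cutoff, the plate mean of test compounds plus 3 SD, cut at about 30% in these data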;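 also: 0% = DMSO wells with GLD-1 and probe and 100% = wells lacking GLD-1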
MEX-5 binding: C. elegans MEX-5 TCR-2 RNA binding activity; Q9XUB2; MEX-5/FITC-TCR2 RNA binding, fluorescence polarization; hits give low values; activity score (negative = inhibition of binding), % at 10 µM; hit rate 0.38% among 300,000; AID 1832;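 active = inhibition past about -25% in most replicates, and total fluorescence under double the plate's negative control median, limit read from the data; inconclusive = replicates evenly split on the limit, or fluorescence at least double controls; inactive = too little inhibition in most replicates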;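 also: 0% = DMSO and -100% = 5 µM competing unlabeled TCR2 RNA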
Target sequence (Q9XUB2 whole entry, looked up): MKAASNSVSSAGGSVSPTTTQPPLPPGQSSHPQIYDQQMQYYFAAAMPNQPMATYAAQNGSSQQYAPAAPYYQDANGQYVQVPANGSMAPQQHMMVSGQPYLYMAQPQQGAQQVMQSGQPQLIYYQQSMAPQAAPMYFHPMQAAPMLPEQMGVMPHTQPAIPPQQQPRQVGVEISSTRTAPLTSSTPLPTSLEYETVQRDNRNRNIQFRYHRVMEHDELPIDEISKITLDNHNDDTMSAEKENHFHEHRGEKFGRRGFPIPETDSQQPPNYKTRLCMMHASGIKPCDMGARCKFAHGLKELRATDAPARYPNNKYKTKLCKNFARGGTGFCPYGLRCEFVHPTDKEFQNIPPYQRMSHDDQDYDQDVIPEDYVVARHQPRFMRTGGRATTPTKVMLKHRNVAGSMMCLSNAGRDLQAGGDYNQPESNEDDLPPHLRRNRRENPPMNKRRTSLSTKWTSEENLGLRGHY
* = called active by the depositor. Most compounds without a hit are left out; they make up all but 1.5% or so of the library.

For CCc1nnc(NS(=O)(=O)c2ccc(N=Cc3c(O)n(-c4ccc(Cl)cc4)c(=O)[nH]c3=O)cc2)s1 the results were BCLXL inh -24, MCL1 BIM primary -23, EBV gp42 inh 4, eLon inh -64, GLD-1 RNA inh -23 and MEX-5 binding -28*.
For CNC(=O)Oc1cccc2c1OC(C)(C)O2 the results were eLon inh 6.
Screening Cc1ccc(/C=C2\C(=O)NC(=S)N(c3ccc(F)cc3)C2=O)o1 returned eLon inh -32 and MEX-5 binding -4.
OCCNc1c2c(nc3ccccc13)CCCC2 was read as BCLXL inh 3, MCL1 BIM primary 0, EBV gp42 inh -15, eLon inh -5, GLD-1 RNA inh 4 and MEX-5 binding 2.
`Cc1ccccc1N1C(=O)NC(=O)/C(=C\c2ccc3c(c2)CCCN3Cc2ccccc2)C1=O` gave BCLXL inh -48, MCL1 BIM primary -129, EBV gp42 inh 171*, eLon inh -14, GLD-1 RNA inh -1 and MEX-5 binding 1.
For O=C1NC(=S)N(c2ccc(F)cc2)C(=O)/C1=C/c1ccccc1O the results were BCLXL inh 0, MCL1 BIM primary 4, eLon inh -8, GLD-1 RNA inh -8 and MEX-5 binding 1.
`Cc1cc(/C=C2\C(=O)NC(=O)N(c3cccc(Br)c3)C2=O)c(C)n1C` gave BCLXL inh -3, MCL1 BIM primary -7, EBV gp42 inh 111*, eLon inh -34, GLD-1 RNA inh -1 and MEX-5 binding -28*.
For Cc1ccc(N2C(=O)NC(=O)/C(=C\c3ccc([N+](=O)[O-])o3)C2=O)cc1 the results were BCLXL inh 28, MCL1 BIM primary 38, EBV gp42 inh -13, GLD-1 RNA inh 8 and MEX-5 binding -68*.
N/C(=N/[N+](=O)[O-])N1CCN(C(=O)Oc2ccc([N+](=O)[O-])cc2)CC1 was read as BCLXL inh 5, MCL1 BIM primary -1, eLon inh -1, GLD-1 RNA inh -1 and MEX-5 binding 1.
`CCCc1nnc(NC(=O)CCC(=O)N2CCC3(CC2)OCCO3)s1` gave BCLXL inh 54*, MCL1 BIM primary 44*, EBV gp42 inh -6, eLon inh -4, GLD-1 RNA inh 23 and MEX-5 binding 2.
For Cn1cc(NC(=O)CCl)cn1 the results were BCLXL inh 1, MCL1 BIM primary -1, EBV gp42 inh -60, eLon inh 7, GLD-1 RNA inh 1 and MEX-5 binding -1.
COc1ccc(N2C(=O)NC(=O)/C(=C/c3ccc([N+](=O)[O-])s3)C2=O)cc1 was read as BCLXL inh 15, MCL1 BIM primary 33, EBV gp42 inh -3, eLon inh -92, GLD-1 RNA inh 0 and MEX-5 binding -12.
For O=C(O)Cn1cc(/C=C2\C(=O)NC(=O)N(c3ccc(F)cc3)C2=O)c2ccccc21 the results were MEX-5 binding -42*.
Screening CCN1C(=O)/C(=C\c2ccc([N+](=O)[O-])s2)C(=O)NC1=S returned EBV gp42 inh 1.
Screening CC(C)(C)C(=O)NC1CCSC1=O (stereo unspecified) returned BCLXL inh 4, MCL1 BIM primary -3, EBV gp42 inh 6, GLD-1 RNA inh -1 and MEX-5 binding 0.
CCOC(=O)[C@]1(C#N)[C@@H]2C=CC(C(N)=O)=CN2[C@@H](C(N)=O)[C@@H]1c1ccc(F)cc1 was read as BCLXL inh 23, MCL1 BIM primary 19, EBV gp42 inh 12, eLon inh 6, GLD-1 RNA inh 24 and MEX-5 binding -6.
Screening CN1C(=O)/C(=C\N2CCc3ccccc32)C(=O)NC1=S returned BCLXL inh 2, MCL1 BIM primary 1, EBV gp42 inh 90*, eLon inh -28, GLD-1 RNA inh 6 and MEX-5 binding 0.
`C=CCn1c(O)c(/C=C/C=Nc2ccccc2)c(=O)[nH]c1=O` gave BCLXL inh -61, MCL1 BIM primary -104, EBV gp42 inh -218, eLon inh -270, GLD-1 RNA inh -89 and MEX-5 binding -26*.
For CC(=O)OC1CCC2(C)C3CCC4(C)C(OC(C)=O)CCC4C3C(C)C2(O)C1 (stereo unspecified) the results were eLon inh 2.
For Cn1cccc1/C=C1\C(=O)NC(=O)N(CCC2=CCCCC2)C1=O the results were EBV gp42 inh -54, eLon inh -23 and MEX-5 binding -37*.
`COC(C)(C)CCCC(C)C/C=C/C(C)=C/C(=O)OC(C)C` (stereo unspecified) gave BCLXL inh -1, MCL1 BIM primary -4, eLon inh 4 and GLD-1 RNA inh -3.
For O=C1CC(=O)N(Cc2ccccc2)C(=S)N1 the results were BCLXL inh -6, MCL1 BIM primary 7, eLon inh -16, GLD-1 RNA inh -14 and MEX-5 binding 1.
CCOC(=O)c1c(N)n(Cc2ccco2)c2nc3ccccc3nc12 was read as BCLXL inh 43*, MCL1 BIM primary 35, EBV gp42 inh 6, eLon inh 5 and GLD-1 RNA inh 62*.
`COCC(C)OC(=O)c1c(N)n(Cc2ccco2)c2nc3ccccc3nc12` (stereo unspecified) gave BCLXL inh 34*, MCL1 BIM primary 25, EBV gp42 inh 0, eLon inh -5, GLD-1 RNA inh 39* and MEX-5 binding -3.
Screening CCOP(=O)(OCC)c1ccc(O)cc1 returned BCLXL inh 1, MCL1 BIM primary -3, EBV gp42 inh -1, eLon inh 1, GLD-1 RNA inh 11 and MEX-5 binding 2.
For Cc1ccc(CNC2=NCCS2)cc1 the results were BCLXL inh 3, MCL1 BIM primary 6, EBV gp42 inh -9, eLon inh -6, GLD-1 RNA inh 1 and MEX-5 binding 0.
`CC(C)[C@@]1(NC(=O)[C@@H]2C=C3c4cccc5[nH]cc(c45)C[C@H]3N(C)C2)O[C@@]2(O)[C@@H]3CCCN3C(=O)[C@H](Cc3ccccc3)N2C1=O` gave EBV gp42 inh 112*.
For CCNC(=O)NNC(=O)C1CC(c2cccnc2)=NO1 (stereo unspecified) the results were BCLXL inh 4, MCL1 BIM primary -5, EBV gp42 inh -12, eLon inh -11, GLD-1 RNA inh 0 and MEX-5 binding -2.
Cc1ccc(S(=O)(=O)N[C@@H](CCCCN)C(=O)CCl)cc1 was read as BCLXL inh 32*, MCL1 BIM primary 28, eLon inh 7, GLD-1 RNA inh 16 and MEX-5 binding -5.

From PubChem
